From PubChem
Hits are enriched below; roughly 2.6% of the tested compounds scored in any of these assays.
eIF4H FP inh = human eIF4H binding inhibitors, primary screen, translation initiation inhibitor project, biochemical, uHTS, fluorescence polarization; eIF4H fluorescence polarization binding assay; AID 2012, 2009; actives 0.94% (n = 290,000); inhibition, % at 35 µM;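 also: calls also rest on retests at 20 µM and on dose response follow-up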
A3A deaminase = APOBEC3A ssDNA deaminase inhibitors, primary screen, selectivity assay for APOBEC3G inhibitor project, biochemical, FAM/TAMRA oligo cleavage fluorescence; AID 493011, 2011; inhibition, % at 20 µM; actives 0.41% (n = 330,000); recombinant A3A, FAM/TAMRA ssDNA deamination fluorescence;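 active = at least 40% inhibition at 20 µM here, with at most 30% in a related deaminase screen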;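 also: plate controls were A3A with DMSO for no effect and wells lacking A3A enzyme for full effect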
A3G deaminase = APOBEC3G DNA deaminase inhibitors, primary screen, biochemical, fluorescence, single-stranded DNA substrate, uHTS | recombinant A3G, ssDNA deamination FAM/TAMRA fluorescence | actives 0.28% (n = 330,000) | DNA dC->dU-editing enzyme APOBEC-3G (Homo sapiens), Q9HC16 | inhibition, % at 20 µM;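 active = inhibition of at least 40% at 20 µM, with no more than 30% in the related APOBEC3A deaminase screen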;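 also: plate controls were DMSO wells with A3G for no effect and wells lacking A3G enzyme for full effect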
Target sequence (Q9HC16 whole entry, looked up): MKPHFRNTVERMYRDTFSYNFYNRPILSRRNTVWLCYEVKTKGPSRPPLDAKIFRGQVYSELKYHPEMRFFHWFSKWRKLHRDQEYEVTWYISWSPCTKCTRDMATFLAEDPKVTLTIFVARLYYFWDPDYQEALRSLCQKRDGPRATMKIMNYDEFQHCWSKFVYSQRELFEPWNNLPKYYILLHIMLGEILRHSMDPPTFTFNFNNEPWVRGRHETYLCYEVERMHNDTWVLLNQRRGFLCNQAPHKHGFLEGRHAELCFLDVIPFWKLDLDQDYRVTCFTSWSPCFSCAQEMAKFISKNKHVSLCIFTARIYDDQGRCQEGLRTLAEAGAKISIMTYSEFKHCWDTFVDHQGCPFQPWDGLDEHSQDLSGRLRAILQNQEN
MLLE-PAM2 inh = inhibitors of PABP1 MLLE–PAM2 peptide binding, primary screen, biochemical, fluorescence polarization, FITC-PAM2, GST-MLLE; inhibition, % at 20 µM; actives 0.36% (n = 360,000); in the data active = inhibition above about 35%, passing the limit was not always enough;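 also: plate controls were DMSO wells with GST-MLLE for no effect and wells lacking GST-MLLE protein for full effect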
PABP FP inh = PABP poly(A) RNA binding inhibitors, primary screen, biochemical, fluorescence polarization, uHTS; Polyadenylate-binding protein 1 (Homo sapiens), P11940; calls only at 35 µM; actives 1% (n = 290,000);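 also: calls also rest on retests at 20 µM and on dose response follow-up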
PHOSPHO1 block = PubChem AID 1565; Phosphoethanolamine/phosphocholine phosphatase (Homo sapiens), Q8TCT1; recombinant PHOSPHO1, absorbance phosphatase assay; inhibition, % at 13.3 µM; actives 1.1% (n = 290,000); in the data active = inhibition above about 60%
A3A conf = APOBEC3A deaminase inhibitors, retest, confirmation, selectivity assay for APOBEC3G inhibitor project, biochemical, single concentration, fluorescence readout. inhibition, % at 20 µM. actives 63% (n = 1,400). AID 493151, 2011. shares compounds with A3A deaminase. recombinant A3A, ssDNA deaminase UDG fluorescence assay;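 active = inhibition reaching a set limit, 80% of the first screen's cutoff, at 20 µM in any replicate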;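 also: plate controls were DMSO wells with A3A for no effect and wells lacking A3A enzyme for full effect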
UDG ctr A3A = E. coli UDG inhibitors, confirmation, counter-screen for APOBEC3A inhibitor project, biochemical, single concentration, fluorescence, FAM/TAMRA oligo. 1,000 tested, under 10 active. UDG counterscreen, FAM/TAMRA uracil oligo fluorescence. shares compounds with A3A deaminase. inhibition, % at 20 µM
* marks the source's active call; other numbers are inactive results. Unless noted, no rule for the calls is given here.

Screening CCc1noc(C)c1C(=O)N(CCOC)c1c(N)n(CC(C)C)c(=O)[nH]c1=O returned eIF4H FP inh -2, A3A deaminase 43*, A3G deaminase 6, MLLE-PAM2 inh -57, PABP FP inh inactive, PHOSPHO1 block -5 and A3A conf 2.
CSCC[C@H](NC(=O)c1ccc(Cl)c(S(=O)(=O)N2CCCC2)c1)c1nc2ccccc2[nH]1 was read as eIF4H FP inh -9, A3A deaminase 45*, A3G deaminase 11, MLLE-PAM2 inh -98, PABP FP inh inactive, PHOSPHO1 block 98*, A3A conf 54* and UDG ctr A3A 2.
Screening O=[N+]([O-])c1ccc(CN2CCN(c3ccccc3Cl)CC2)o1 returned eIF4H FP inh 47, A3A deaminase 54*, A3G deaminase 3, MLLE-PAM2 inh 2, PABP FP inh inactive, PHOSPHO1 block 8 and A3A conf 0.
`Cc1cc2cc(C(c3nnnn3Cc3ccccc3)N3CCc4ccccc43)c(=O)[nH]c2cc1C` (stereo not given) gave eIF4H FP inh -4, A3A deaminase 0, A3G deaminase 1, MLLE-PAM2 inh 4, PABP FP inh inactive and PHOSPHO1 block 23.
Screening CCCCCC(O)CCC(=O)NNC1=CC(=O)CC(C)(C)C1 (stereo not given) returned eIF4H FP inh 4, A3A deaminase 2, A3G deaminase -3, MLLE-PAM2 inh -4, PABP FP inh inactive and PHOSPHO1 block 8.
For O=C(c1cc2ncc(Br)cn2n1)N1CCN(C(=O)c2ccco2)CC1 the results were eIF4H FP inh 56, A3A deaminase 42*, A3G deaminase 0, MLLE-PAM2 inh 4, PABP FP inh inactive, PHOSPHO1 block 12, A3A conf 34* and UDG ctr A3A -2.
Screening COc1ccc(/C(O)=C2\C(=O)C(=O)N(CCCN(C)C)C2c2ccccc2F)cc1Cl (stereo not given) returned eIF4H FP inh -3, PABP FP inh inactive and PHOSPHO1 block -11.
For O=C(N/N=C/c1ccc(OCc2ccccc2)cc1)c1ccncc1 the results were eIF4H FP inh 6, A3A deaminase -6, A3G deaminase -7, MLLE-PAM2 inh 5, PABP FP inh inactive and PHOSPHO1 block 20.
For CSC1=NCCN1CCOc1ccccc1 the results were eIF4H FP inh 8, A3A deaminase 65*, A3G deaminase 16, MLLE-PAM2 inh -128, PABP FP inh inactive, PHOSPHO1 block -12, A3A conf 55* and UDG ctr A3A -2.
For COc1ccc(NC(=O)C2(C)CCCN(C(C)C)C2)cc1F (stereo not given) the results were MLLE-PAM2 inh -7.
`Cc1ccc(S(=O)(=O)Nc2ccc3cc([N+](=O)[O-])ccc3c2[N+](=O)[O-])cc1` gave MLLE-PAM2 inh -58.
Screening CCOC(=O)C(N)CSC1CC(=O)N(c2ccc(C(=O)OC)cc2)C1=O (stereo not given) returned eIF4H FP inh -4, A3A deaminase -5, A3G deaminase 8, MLLE-PAM2 inh 35, PABP FP inh inactive and PHOSPHO1 block 32.
`O=C(Nc1ccc2nn(-c3ccccc3)nc2c1)c1ccco1` gave eIF4H FP inh 5, A3A deaminase 5, A3G deaminase 2, MLLE-PAM2 inh 1, PABP FP inh inactive and PHOSPHO1 block -8.
